# Source: PubChem BioAssay AID504332 (National Center for Advancing Translational Sciences (NCATS), 2011)
# Screen size: about 350,000 compounds; about 31,000 (8.9%) were called active. Roughly 15% stayed inconclusive and do not appear here. The call rests on the fitted dose curve; in most records, active means well fitted inhibition curve with a large enough effect; inconclusive means small, poorly fitted or top-dose-only effect; inactive means no such curve, though single readings can be large or run the other way. The entries come from a sample that favours actives as a whole.
# Target: Histone-lysine N-methyltransferase EHMT2 (Homo sapiens) (UniProt Q96KQ7)
# Test: qHTS Assay for Inhibitors of Histone Lysine Methyltransferase G9a; further: nearly all actives have a fitted effect of over 75% in size
# Conditions: G9a H3K9 monomethylation, AlphaScreen, 2 h; series mostly up to 59 µM; activity, negative = inhibition: at the top concentration
# Procedure, shortened: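 G9a (20 nM) preincubated 15 min RT with compounds, then 500 nM biotinylated H3K9 peptide and 20 uM SAM added; 2 h RT reaction. Monomethyl-H3K9 product detected by AlphaScreen with anti-H3K9me1 antibody, streptavidin donor and anti-rabbit IgG acceptor beads.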
# On the % scale 0 is the no-effect control and ±100 the full control effect; potency means the concentration at half of the fitted maximal effect.
# Chain of Histone-lysine N-methyltransferase EHMT2 (Homo sapiens) (Q96KQ7 913-1193 limits assumed): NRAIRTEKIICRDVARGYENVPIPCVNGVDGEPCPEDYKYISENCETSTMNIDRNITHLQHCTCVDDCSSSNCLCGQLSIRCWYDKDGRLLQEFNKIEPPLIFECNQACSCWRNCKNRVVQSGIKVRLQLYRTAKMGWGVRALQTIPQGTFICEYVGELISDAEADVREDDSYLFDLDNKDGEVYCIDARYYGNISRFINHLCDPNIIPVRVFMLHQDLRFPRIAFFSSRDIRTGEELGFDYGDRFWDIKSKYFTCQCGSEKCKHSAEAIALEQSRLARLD
SMILES,"activity, negative = inhibition",Potency
Cc1ccc(NC(=O)Cn2c(=O)n(-c3ccccc3)c(=O)c3c4c(sc32)CCCC4)cc1,-2.86% (inactive),–
CCOC(=O)[C@H]1[C@H]2COc3ccc(Cl)cc3[C@@H]2N2C(=O)c3cc(C)ccc3NC(=O)[C@@]12C,28% [at 2.33 µM] (inactive),–
COc1ccc(CC(=O)N2CC(=O)Nc3ccc(Br)cc3C2c2ccc(F)cc2)cc1OC (stereo not drawn),2.61% (inactive),–
Cn1c(SCC(=O)N2CCOCC2)nnc1-c1ccc2ncccc2c1,-12.7% (inactive),–
COc1ccc(C(=O)NC(=O)CSc2nnc(-c3ccco3)n2-c2ccccc2)cc1,–,89.1 µM (active)
O=C(COc1ccc(Cl)cc1)NCc1nnc(SCC(=O)NCC2CCCO2)o1 (stereo not drawn),9.29% (inactive),–
Cc1ccc(C)c(N2C(=O)N(Cc3c(F)cccc3Cl)c3ccccc3S2(=O)=O)c1,0.542% (inactive),–
Cc1cc([N+](=O)[O-])nn1Cc1ccc(F)cc1,8.26% [at 102 µM] (inactive),–
O=C(Nc1cccc2ccccc12)N1CCN(Cc2ccc3c(c2)OCO3)CC1,2.38% [at 12.7 µM] (inactive),–
Cc1ccc(NC(=O)CSc2nnc3[nH]c(=O)cc(C)n23)cc1Cl,-15.6% (inactive),–
COc1ccc(CNc2ncnc3ccccc23)cc1,7.39% [at 102 µM] (inactive),–
Cc1cccc(N2CCN(C(C)C(=O)N3CCc4ccccc43)CC2)c1C (stereo not drawn),24.8% [at 102 µM] (inactive),–
Cc1nc2ccn(Cc3cccnc3)c(=O)c2cc1C(=O)N1CCN(c2ccccc2F)CC1,7.35% (inactive),–
O=C(Nc1ccccn1)C1CCN(S(=O)(=O)c2ccccc2)CC1,-10.1% [at 12.7 µM] (inactive),–
COc1cccc(OC)c1C(=O)N1CCN(Cc2cccnc2)CC1,–,7.08 µM (active)
Cc1cc(NC(=O)c2cccc(N3C(=O)CCC3=O)c2)no1,12.5% [at 102 µM] (inactive),–
N=C1/C(=C/c2cccn2-c2cccc([N+](=O)[O-])c2)C(=O)N=C2SC=CN12,29.7% [at 102 µM] (inactive),–
COc1ccccc1N1CCN(C(=O)c2ccc(S(=O)(=O)N3CCCCC3)cc2)CC1,-28.9% [at 12.7 µM] (inactive),–
COc1ccccc1N1CCN(Cc2ccc(OC)c3ccccc23)CC1,–,8.91 µM (active)
CCNC(=S)N1CCN(C(=O)c2ccco2)CC1,10.1% (inactive),–
Cc1ccc(S(=O)(=O)N2CCN(c3ccccc3)CC2)cc1C,2.79% [at 102 µM] (inactive),–
Cc1cccc(C2c3[nH]c4ccccc4c3CCN2C(=O)c2cc(-c3cccn3C)n[nH]2)n1 (stereo not drawn),–,28.2 µM (active)
CCc1ccc(-c2nn(-c3ccccc3C)cc2C(=O)N2CCN(C3CCS(=O)(=O)C3)CC2)cc1 (stereo not drawn),5.96% [at 12.7 µM] (inactive),–
CCOc1ccc(N2C(=O)CC(N(CCc3ccc(OC)c(OC)c3)C(=S)Nc3ccccc3)C2=O)cc1 (stereo not drawn),1.28% (inactive),–
CC1=C(C(=O)OCc2ccccc2)C(c2ccco2)n2ncnc2N1 (stereo not drawn),-34% [at 102 µM] (inactive),–
Cc1ccc(OCCCCN2CCCCC2)c(Br)c1,–,11.2 µM (active)
CC1(C)NC(=O)N(CCOc2cccc(Oc3ccccc3)c2)C1=O,2.99% (inactive),–
CCOC(=O)N1CCN(C(=O)C(=O)Nc2sc3c(c2C#N)CC(C)(C)OC3)CC1,–,12.6 µM (active)
